Only some compounds are listed: those with a hit (about 0.44% of all), similar ones and a draw of the others.
EPAC2 ag: agonists of human EPAC2 (RAPGEF4) | Potency, µM (series often up to 154 µM), without a hit: at the top dose activation, most hits filed as activators | AID 720711 | actives 0.079% (n = 360,000) | EPAC2 activation, biochemical qHTS; response scale: 100% = 6.5 mM cAMP response | Q8WZA2; also: nearly all actives have a fitted effect of over 50% in size
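EPAC2 (100 nM) mixed with Rap1B loaded with BODIPY-GDP (250 nM) plus 50 uM unlabeled GDP; compounds pinned in, 5 min RT, then read every 5 min for 30 min (ex 480, em 540 nm). Normalized to cAMP control.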
EPAC1 ag: EPAC1 (human) agonism; Potency, µM (titrated, usually from 154 µM), without a hit: at the top dose activation, usual class: activators; actives 0.073% (n = 360,000); EPAC1 agonist qHTS, biochemical assay; response scale: 100% = response to 6.5 mM cAMP; also: nearly all actives have a fitted effect of over 60% in size
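Normalized to 6.5 mM cAMP, activity reflects EPAC1-catalysed release of BODIPY-GDP from Rap1B, followed kinetically over 30 min at 480 nm excitation, 540 nm emission. Reaction contained 100 nM EPAC1, 250 nM Rap1B-BODIPY-GDP, 50 uM GDP.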
USP2a block: USP2a (human) protease inhibition; O75604; USP2 core, Ub-CHOP2 coupled fluorogenic reporter, 485/531; Potency, µM (highest dose often 38.3 µM), without a hit: at the top dose activity change, negative = inhibition, actives largely listed as inhibitors; actives 0.01% (n = 330,000); AID 463254;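 also: plate controls were DMSO wells for no effect and full inhibition by NEM control for full effect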
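Cell-free coupled assay: 10nM USP2 core preincubated 30min RT with compound in Tris-HCl pH 8.0/CaCl2/CHAPS buffer, then 25nM Ub-CHOP2 and 25nM reporter substrate; fluorescence (Ex 485/Em 531) read after 60min RT, normalized to NEM inhibition, concentration-response curves fitted.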
EPAC2 antagonist: blocks human EPAC2 exchange factor | EPAC2 GEF exchange of Rap1B-BODIPY-GDP, fluorescence | Potency, µM (series often up to 114 µM), inactives show top-dose activity, negative = inhibition, most hits filed as inhibitors | actives 0.18% (n = 360,000) | AID 720708; also: % is scaled to controls: 0 for no effect and ±100 for the full control effect; nearly all actives have a fitted effect of over 45% in size
EPAC1 antag: blocks human EPAC1 exchange factor. EPAC1 GEF assay, Rap1b-BODIPY-GDP exchange fluorescence. Potency, µM (doses to about 115 µM), without a hit: at the top dose activity change, negative = inhibition, actives largely listed as inhibitors. actives 0.14% (n = 360,000). O95398;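 also: plate controls were vehicle for no effect and positive control for full effect; nearly all actives have a fitted effect of over 50% in size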
USP1 inh: blocks the human USP1/UAF1 deubiquitinase complex | AID 743255 | O94782 | Potency, µM (titrated, usually from 57.1 µM), for the others: at the top dose activity change, negative = inhibition, actives largely listed as inhibitors | recombinant USP1/UAF1, Ub-Rhodamine cleavage fluorescence | actives 0.23% (n = 390,000); also: % is scaled to controls: 0 for no effect and ±100 for the full control effect; nearly all actives have a fitted effect of over 60% in size
Target sequence (O94782 whole entry, looked up): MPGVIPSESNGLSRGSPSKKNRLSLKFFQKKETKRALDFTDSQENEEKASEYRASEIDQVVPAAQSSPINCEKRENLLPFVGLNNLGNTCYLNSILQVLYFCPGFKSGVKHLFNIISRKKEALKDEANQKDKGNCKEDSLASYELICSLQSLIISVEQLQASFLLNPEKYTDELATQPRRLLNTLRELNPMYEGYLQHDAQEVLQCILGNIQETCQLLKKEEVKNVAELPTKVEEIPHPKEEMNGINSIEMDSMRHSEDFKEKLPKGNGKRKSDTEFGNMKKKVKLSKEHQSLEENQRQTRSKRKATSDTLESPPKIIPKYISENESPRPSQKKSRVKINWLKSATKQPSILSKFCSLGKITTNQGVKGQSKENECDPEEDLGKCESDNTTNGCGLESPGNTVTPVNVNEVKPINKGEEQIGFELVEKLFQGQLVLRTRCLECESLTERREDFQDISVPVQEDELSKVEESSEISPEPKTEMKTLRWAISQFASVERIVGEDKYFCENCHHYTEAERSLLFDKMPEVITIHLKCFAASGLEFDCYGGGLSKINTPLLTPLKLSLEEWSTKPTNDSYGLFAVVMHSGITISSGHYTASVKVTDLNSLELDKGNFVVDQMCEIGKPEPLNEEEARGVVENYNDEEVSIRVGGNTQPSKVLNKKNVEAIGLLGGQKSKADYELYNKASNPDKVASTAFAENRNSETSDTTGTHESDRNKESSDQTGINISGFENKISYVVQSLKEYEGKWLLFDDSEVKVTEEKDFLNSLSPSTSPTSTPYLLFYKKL
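1 nM enzyme complex + cpd, 15 min RT; start with Ub-Rho 150nM final; kinetic fluorescence ex 480/em 540, 6 reads q60 s. Buffer 50mM HEPES pH 7.8, 0.5mM EDTA, 0.1 mg/ml BSA, 1mM TCEP, 0.01% Tween-20.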
Starred values were filed as active, the others as inactive; ? = inconclusive; . = not tested or not shown; [ ] = remark or other dose. Calls follow the shape of the dose curve; as a rule, active = well fitted curve in the direction sought with a large enough effect; inconclusive = small, poorly fitted or top-dose-only effect, or another doubt; inactive = no such curve, though single readings can be large; an effect the other way counts as inactive or inconclusive. Potency is read from the fitted curve at half-maximal effect.

SMILES	EPAC2 ag	EPAC1 ag	USP2a block	EPAC2 antagonist	EPAC1 antag	USP1 inh
CN(C)c1ccccc1-c1cc(NC=O)c2ncc(-c3cccc(C(F)(F)F)c3)n2c1	-18.2%	-121.2%	.	?	31.6µM*	.
CCOC(=O)CN(Cc1ccccc1)C(C(=O)NC1CCCCC1)c1ccccc1 (stereo not given)	.	.	.	.	.	-6.6%
Cc1cc(C)c(NC(=O)Cn2c(=O)n(-c3cccc(C(F)(F)F)c3)c(=O)c3c(C)c(C)sc32)c(C)c1	.	.	.	.	.	-8.5%
COc1ccccc1-c1cc(NC=O)c2ncc(-c3cccc(C(F)(F)F)c3)n2c1	-3.4%	4.0%	.	-22.5%	-7.9%	.
CSc1cccc(N2CC(C(=O)Nc3cccc(S(=O)(=O)N4CCCC4)c3)CC2=O)c1 (stereo not given)	8.9%	50.1µM*	-0.2%	4.7%	-4.8%	-20.8%
O=[N+]([O-])c1ccc(C(c2sc3nc(-c4ccco4)nn3c2O)N2CCN(Cc3ccccc3)CC2)cc1 (stereo not given)	.	.	.	.	.	-20.6%
CC(=O)N1N=C(c2ccc(C)cc2)OC1c1ccc(Br)cc1 (stereo not given)	16.1%	6.8%	3.8%	-17.5%	-8.2%	-12.4%
COc1ccc(NS(=O)(=O)c2ccc(NN=Cc3ccc(C(=O)O)cc3)c([N+](=O)[O-])c2)cc1	.	.	-0.6%	.	.	.
O=C(O)c1ccccc1NS(=O)(=O)c1ccc(NN=Cc2cccc(Cl)c2)c([N+](=O)[O-])c1	-7.6%	-3.2%	1.9%	?	50.1µM*	?
COc1ccc(-c2csc(NC(=O)c3ccccc3F)n2)cc1	13.5%	17.3%	3.3%	2.9%	-6.3%	-21.0%
CS(=O)(=O)Oc1ccc2c(c1)O/C(=C\C=C\c1ccccc1)C2=O	5.7%	-23.8%	?	-2.6%	-22.6%	-19.2%
CN1CCC/C1=C/C=C1\SC(=S)NC1=O	112µM*	63.1µM*	?	28.0%	111.2%	25.1µM*
CCCc1nc2ccccc2n2c(-c3ccc(C)cc3)c3c(=O)n(C)c(=O)n(C)c3c12	.	.	.	.	.	-22.2%
Cc1c(N=C2C=C(Br)C(=O)C(Br)=C2)c(=O)n(-c2ccccc2)n1C	-7.3%	-5.3%	1.6%	0.8%	-19.2%	?
CN=c1scc(-c2ccccc2F)n1/N=C/c1ccc[nH]1	-2.9%	-2.2%	0.9%	-0.7%	-3.7%	-13.4%
Nc1ccccc1S(=O)(=O)c1ccccc1N	-0.4%	2.2%	1.7%	-0.4%	2.8%	-3.9%
COc1ccc(/C=N/NC(=O)c2cc(O)c(O)c(O)c2)cc1Cn1cc([N+](=O)[O-])cn1	1.3%	3.1%	-16.5%	-5.5%	31.6µM*	-15.8%
Cc1ccc(C)c(N2CCN(Cc3csc(C)c3)CC2)c1	.	.	.	.	.	-12.5%
Oc1ccc(Br)cc1CNc1cccc2cccnc12	12.6%	10.0%	-3.2%	?	12.3%	?
CC1=NOC(=O)/C1=C/c1ccc(-c2ccc(Cl)cc2)o1	.	.	1.4%	.	.	.
CCc1cccc(CC)c1NC(=O)CN(C)S(=O)(=O)c1ccc2c(c1)n(C)c(=O)c(=O)n2C	.	.	.	.	.	-18.6%
CCN(CC)Cc1c(O)ccc2c1O/C(=C\C=C\c1ccccc1)C2=O	21.4%	?	?	29.4%	-12.8%	31.6µM*
CCOCCCNC(=O)C(c1ccc(C)cc1)N(Cc1ccc2c(c1)OCO2)C(=O)c1ccccc1O (stereo not given)	.	.	.	.	.	-3.8%
NS(=O)(=O)c1ccc(N/N=C/c2ccccc2C(=O)O)c([N+](=O)[O-])c1	5.8%	4.0%	-3.2%	-6.1%	?	-16.8%
CN1/C(=C\C=C2/SC(=S)NC2=O)C(C)(C)c2ccccc21	63.1µM*	63.1µM*	?	97.6%	48.9%	25.1µM*
SMILES	EPAC2 ag	EPAC1 ag	USP2a block	EPAC2 antagonist	EPAC1 antag	USP1 inh
CC1(C(=O)NS(=O)(=O)c2cccc(Cl)c2)CCN1C(=O)Cc1cc(F)ccc1F (stereo not given)	1.6%	-10.5%	.	16.8%	6.4%	.
O=S(=O)(NCCS(=O)(=O)N1CCN(c2cccc(Cl)c2)CC1)c1ccc(F)cc1	.	.	.	.	.	-11.2%
Clc1ccc(/C=N/Nc2ncnc3nc[nH]c23)cc1	5.5%	3.1%	-1.1%	-2.2%	-15.6%	0.4%
O=C1C=C(Nc2ccccc2C(=O)O)c2ccccc2C1=O	-0.9%	-7.6%	3.5%	?	-11.4%	7.94µM*
CCCCn1c(NC(=O)CC)c(C#N)c2nc3ccccc3nc21	2.9%	-11.7%	0.2%	3.1%	-7.4%	-20.0%
O=C1c2oc3ccccc3c(=O)c2C(c2ccccc2)N1Cc1ccc2c(c1)OCO2 (stereo not given)	.	.	.	.	.	-1.9%
O=C(CSc1nc2ccccc2n1CC(=O)Nc1ccc(F)cc1F)Nc1ccc(F)cc1	.	.	.	.	.	-20.1%
CC1=NN(c2nc(-c3ccccc3)cs2)C(=O)C1	2.4%	-13.7%	1.9%	1.5%	79.4µM*	-13.4%
O=C1c2ccccc2S(=O)(=O)c2cc(N3CCC4(CC3)OCCO4)ccc21	112µM*	8.2%	.	11.1%	2.0%	-26.8%
CCc1nnc(NS(=O)(=O)c2ccc(NCc3cc(Cl)cc(Cl)c3O)cc2)s1	1.7%	-26.1%	2.3%	17.8µM*	-22.0%	-11.8%
N#C/C(=C/c1ccc(N2CCCCC2)o1)c1cccc(F)c1	-1.2%	-8.1%	3.5%	8.1%	7.7%	17.8µM*
CCOc1ccc2nc(NC3=NC(c4ccc(OC)cc4)CC(=O)N3)nc(C)c2c1 (stereo not given)	?	?	-4.2%	31.6µM*	50.1µM*	?
Cn1nc(-c2ccccc2)c2nc3ccccc3nc21	100µM*	9.5%	-0.4%	291.3%	9.7%	?
COc1ccc(-c2csc(NC(=O)c3ccccc3NS(=O)(=O)c3ccc(F)c(F)c3)n2)cc1	10.1%	-1.1%	-18.1%	15.8µM*	50.1µM*	-25.0%
CCC(/C=C1\Oc2ccc(OC)cc2N1C)=C\c1sc2ccccc2[n+]1CCCS(=O)(=O)[O-]	10.7%	0.2%	.	15.0%	5.3%	-21.9%
COCCN(CCOC)Cc1c(O)ccc2c1O/C(=C\c1ccc(C)o1)C2=O	14.9%	?	?	94.7%	115.8%	31.6µM*
O=C1C=C(Nc2ccccc2)C(=O)c2ccccc21	2.6%	-0.3%	-3.4%	-7.8%	?	?
